Measured values reported in PubChem BioAssay (NCATS).
“And” between values parts separate entries of the source, which are not always exact repeats. Identical values can stand only once. Results filed as inconclusive are left out. Unmarked numbers belong to inactive results. The source made the active and inactive calls. Unless noted, the call rests on the fitted dose curve; in most records, active means well fitted activation curve with a large enough effect; inconclusive means small, poorly fitted or top-dose-only effect; inactive means flat fitted curve, though single readings scatter.

molecular target: Tumor necrosis factor (Homo sapiens) (UniProt P01375); experiment: qHTS assay to identify small molecules that stimulate Tumor Necrosis Factor-alpha (TNF-alpha) secretion (AID 651757; active means well fitted curve in the direction sought with a large enough effect in the signal ratio; the % refers to the signal ratio; further: 0% is about no effect); conditions: Human cells, HTRF 665/615 ratio; series mostly up to 92.2 µM
Sequence (P01375 whole entry, looked up): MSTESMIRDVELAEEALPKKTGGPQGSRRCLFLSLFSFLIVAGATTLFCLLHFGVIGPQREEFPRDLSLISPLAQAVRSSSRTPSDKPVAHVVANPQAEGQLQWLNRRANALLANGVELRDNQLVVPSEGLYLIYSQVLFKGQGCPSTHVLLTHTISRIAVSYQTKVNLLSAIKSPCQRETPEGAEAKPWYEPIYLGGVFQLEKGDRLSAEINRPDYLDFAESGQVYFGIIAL
Outline: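 Read-out is HTRF, a TR-FRET sandwich of cryptate- and XL665-labeled anti-TNF-alpha antibodies detecting cytokine secreted by THP-1 cells. Cells had been incubated with test compounds at 37 C for 17 hrs beforehand.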

Row | Compound | outcome
1 | COc1ccc(CCN(C)CCCC(C#N)(c2ccc(OC)c(OC)c2)C(C)C)cc1OC (stereo not drawn) | inactive
2 | Clc1ccc(C(c2ccccc2Cl)C(Cl)Cl)cc1 (stereo not drawn) | inactive
3 | Cn1c(=O)c2c(ncn2C)n(C)c1=O | inactive
4 | CC(C)NCC(O)c1ccc(O)c(O)c1 (stereo not drawn) | inactive
5 | Cc1cn([C@H]2C[C@H](N=[N+]=[N-])[C@@H](CO)O2)c(=O)[nH]c1=O | inactive
6 | Nc1ccn([C@H]2CC[C@@H](CO)O2)c(=O)n1 | inactive
7 | O=c1[nH]cc(F)c(=O)[nH]1 | inactive
8 | COc1cc2c(c(OC)c1OC)-c1ccc(OC)c(=O)cc1[C@@H](NC(C)=O)CC2 | inactive
9 | CC(C)C(=O)Nc1ccc([N+](=O)[O-])c(C(F)(F)F)c1 | inactive
10 | COc1ccc2c(c1)c(CC(=O)O)c(C)n2C(=O)c1ccc(Cl)cc1 | inactive
11 | NCCS(=O)(=O)O | inactive
12 | CCC1(c2ccccc2)C(=O)NCNC1=O | inactive
13 | Cn1c(=O)c2[nH]cnc2n(C)c1=O | inactive
14 | Cc1cn([C@H]2C=C[C@@H](CO)O2)c(=O)[nH]c1=O | inactive
15 | NS(=O)(=O)c1cc2c(cc1Cl)NCNS2(=O)=O | inactive
16 | CC(COc1ccccc1)N(CCCl)Cc1ccccc1 (stereo not drawn) | inactive
17 | Cc1ccc(-c2cc(C(F)(F)F)nn2-c2ccc(S(N)(=O)=O)cc2)cc1 | inactive

test system: not listed separately; experiment: qHTS assay for environmental chemicals that activate the Aryl hydrocarbon Receptor (AhR) signaling pathway (AID 651777); conditions: 1A2-DRE human hepatoma cells, luciferase, 24 h; activation: hits give high values; further: nearly all actives have a fitted effect of over 15% in size; further: potency means the concentration at half of the fitted maximal effect; on activation: % of control where 0% means no effect
Outline: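 Quantitative HTS in stably transfected human liver-derived cells whose luciferase gene sits downstream of the CYP1A2 promoter and dioxin response element. After 24 hr exposure at 37 C, One-Glo luminescence was measured.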

Row | Compound | activation | Potency
18 | CC#C[C@]1(O)CC[C@H]2[C@@H]3CCC4=CC(=O)CCC4=C3[C@@H](c3ccc(N(C)C)cc3)C[C@@]21C | 14.1% | –
19 | O=C(c1ccc(OCCN2CCCCC2)cc1)c1c(-c2ccc(O)cc2)sc2cc(O)ccc12 | -4.31% | –
20 | Clc1ccc(C(c2ccccc2Cl)C(Cl)Cl)cc1 (stereo not drawn) | 2.12% and 0.378% | –
21 | Cn1c(=O)c2c(ncn2C)n(C)c1=O | -0.0272% and 0.654% | –
22 | CC(C)NCC(O)c1ccc(O)c(O)c1 (stereo not drawn) | 0.956% and 0.375% | –
23 | O=C(Nc1ccc([N+](=O)[O-])cc1Cl)c1cc(Cl)ccc1O | – | 1.41 µM (active)
24 | Cc1cn([C@H]2C[C@H](N=[N+]=[N-])[C@@H](CO)O2)c(=O)[nH]c1=O | -0.858% and 1.65% | –
25 | CC(C)Cc1ccc(C(C)C(=O)O)cc1 (stereo not drawn) | -1.21% | –
26 | O=c1[nH]cc(F)c(=O)[nH]1 | -0.168% | –
27 | Nc1c2c(nc3ccccc13)CCCC2 | 11.6% | –
28 | C[C@](N)(Cc1ccc(O)c(O)c1)C(=O)O | -1.04% | –
29 | COc1cc2c(c(OC)c1OC)-c1ccc(OC)c(=O)cc1[C@@H](NC(C)=O)CC2 | -0.775% and -1.98% and -0.55% | –
30 | CC(C)C(=O)Nc1ccc([N+](=O)[O-])c(C(F)(F)F)c1 | 3.62% and 3.92% | –
31 | COc1ccc2[nH]cc(CCNC(C)=O)c2c1 | 0.634% and 1.82% and 3.42% | –
32 | COc1ccc2c(c1)c(CC(=O)O)c(C)n2C(=O)c1ccc(Cl)cc1 | 0.534% and -1.07% | –
33 | NCCS(=O)(=O)O | -0.375% | –
34 | O=c1c(-c2ccc(O)cc2)coc2cc(O)cc(O)c12 | – | 12.6 µM (active)
35 | CCC1(c2ccccc2)C(=O)NCNC1=O | -1.18% and 8.62% | –
36 | Cn1c(=O)c2[nH]cnc2n(C)c1=O | 3.65% | –
37 | O=C(CCCN1CCC(O)(c2ccc(Cl)cc2)CC1)c1ccc(F)cc1 | -0.128% | –
38 | Cc1cn([C@H]2C=C[C@@H](CO)O2)c(=O)[nH]c1=O | 0.0815% and -0.191% and -0.434% | –
39 | NS(=O)(=O)c1cc2c(cc1Cl)NCNS2(=O)=O | 0.0029% and 2.21% | –
40 | CCOC(=O)C(C)(C)Oc1ccc(Cl)cc1 | 0.305% | –
41 | CN(C)CCOC(c1ccccc1)c1ccccc1 | 0.827% | –
42 | Cc1ccc(-c2cc(C(F)(F)F)nn2-c2ccc(S(N)(=O)=O)cc2)cc1 | -1.91% | –
43 | Cn1cnc2c1c(=O)[nH]c(=O)n2C | 2.86% | –
